Assays:
Assay in all cases: PBM binding z-score (relative to random genomic background probes); higher = stronger binding; sequences stand for … in GC…GCGATTGACAGCGTAGAATGAAGG
[1] = test system: FXR:RXRa (NR concentration 270 nM, RXRa partner concentration 90 nM)
How it was run: (§1)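 For binding z-scores, the reference was random background probes on custom Agilent 4×180K protein-binding microarrays. These arrays were incubated 1 h with ligand-free nuclear receptor dimers in PBS pH 7.4, 2% milk, 0.02% Triton X-100, 1 mM DTT, 0.2 mg/mL BSA and 0.4 mg/ml salmon testes DNA. Fluorescence was scanned after antibody detection of each partner (one per run) and regression-normalized.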

[2] = test system: LXRa:RXRa (NR concentration 270 nM, RXRa partner concentration 90 nM)
How it was run: as §1

[3] = test system: LXRa homodimer (NR concentration 270 nM)
How it was run: as §1

[4] = test system: LXRb:RXRa (NR concentration 270 nM, RXRa partner concentration 90 nM)
How it was run: as §1

[5] = test system: LXRb homodimer (NR concentration 270 nM)
How it was run: as §1

[6] = test system: PPARa:RXRa (NR concentration 270 nM, RXRa partner concentration 90 nM)
How it was run: as §1

[7] = test system: PPARg:RXRa (NR concentration 180 nM, RXRa partner concentration 90 nM)
How it was run: as §1

[8] = test system: PPARg:RXRa 270nM:90nM, anti-RXR (NR concentration 270 nM, RXRa partner concentration 90 nM)
How it was run: as §1

[9] = test system: PPARg:RXRa 30nM:10nM, anti-RXR (NR concentration 30 nM, RXRa partner concentration 10 nM)
How it was run: as §1

[10] = test system: PPARg:RXRa 90nM:30nM, anti-RXR (NR concentration 90 nM, RXRa partner concentration 30 nM)
How it was run: as §1

[11] = test system: PPARg:RXRa DBDmut IVT, anti-RXR (DBD mutation: RXRa K156A/R161A, NR concentration 270 nM, RXRa partner concentration 90 nM)
How it was run: as §1

[12] = test system: PPARg:RXRa IVT, anti-PPARg (NR concentration 270 nM, RXRa partner concentration 90 nM)
How it was run: as §1

[13] = test system: PPARg DBDmut:RXRa IVT, anti-PPARg (DBD mutation: PPARg1 K132A/R137A, NR concentration 270 nM, RXRa partner concentration 90 nM)
How it was run: as §1

[14] = test system: PPARg DBDmut IVT, anti-PPARg (DBD mutation: PPARg1 K132A/R137A, NR concentration 270 nM)
How it was run: as §1

[15] = test system: PPARg homodimer (NR concentration 180 nM)
How it was run: as §1

[16] = test system: PXR:RXRa (NR concentration 270 nM, RXRa partner concentration 90 nM)
How it was run: as §1

[17] = test system: PXR homodimer (NR concentration 270 nM)
How it was run: as §1

[18] = test system: RARa:RXR (NR concentration 270 nM, RXRa partner concentration 90 nM)
How it was run: as §1

[19] = test system: RARa homodimer (NR concentration 270 nM)
How it was run: as §1

[20] = test system: RARb:RXRa (NR concentration 270 nM, RXRa partner concentration 90 nM)
How it was run: as §1

| Sequence | PBM binding z-score [1] | PBM binding z-score [2] | PBM binding z-score [3] | PBM binding z-score [4] | PBM binding z-score [5] | PBM binding z-score [6] | PBM binding z-score [7] | PBM binding z-score [8] | PBM binding z-score [9] | PBM binding z-score [10] | PBM binding z-score [11] | PBM binding z-score [12] | PBM binding z-score [13] | PBM binding z-score [14] | PBM binding z-score [15] | PBM binding z-score [16] | PBM binding z-score [17] | PBM binding z-score [18] | PBM binding z-score [19] | PBM binding z-score [20] |
| --- | --- | --- | --- | --- | --- | --- | --- | --- | --- | --- | --- | --- | --- | --- | --- | --- | --- | --- | --- | --- |
| TGAATGAGGTTAAAGATCTGGGAACGTGGCGTCG | 2.5 | 2.16 | -0.214 | 1.46 | 0.347 | 3.54 | 2.7 | 3.6 | 1.69 | 2.98 | 2.25 | 2.86 | 1.17 | -0.223 | 0.811 | 1.19 | -0.0436 | 1.8 | -0.239 | 1.93 |
| CCGACCGGGGCAGAAAGGTTACCATACCATCCGG | 0.539 | 0.79 | -0.149 | 0.91 | -1.19 | 1.89 | 0.899 | 1.07 | -0.267 | 0.343 | -0.478 | -0.0375 | -0.85 | -1.32 | 0.496 | 1.16 | -0.029 | 1.83 | -0.144 | 2.06 |
| TCTTGTAGATGAAAGGTTAAGAAAGCCGAAGCCT | 1.26 | 1.83 | 0.275 | 1.67 | 0.361 | 3.62 | 5.98 | 6.86 | 6.79 | 7.44 | 2.04 | 2.16 | 0.389 | 0.195 | 0.811 | 1.29 | 0.117 | 2.05 | 0.435 | 1.73 |
| CGTCCAAGGTCAAAGGTCAGAGAAGAGATGACGG | 8.35 | 7.24 | 3.55 | 6.68 | 1.89 | 7.26 | 10.7 | 9.26 | 8.39 | 9.75 | 4.12 | 6.13 | 1.12 | 0.47 | 3.77 | 7.04 | 1.67 | 8.89 | 1.92 | 5.97 |
| TATACAGGGTCAAAGGCCAGCGTACGAATGTCGA | 7.47 | 6.28 | 2.26 | 4.8 | 2.36 | 6.28 | 8.39 | 7.25 | 5.73 | 7.51 | 2.18 | 4.79 | 2.29 | 0.981 | 3.54 | 4.34 | 0.322 | 6.38 | 1.26 | 4.46 |
| GGAACGAGGGCAAGTTGATAGAAGAGTTTGATGG | 0.705 | 0.396 | -0.176 | 0.213 | -0.242 | 1.41 | 1.29 | 0.969 | 0.173 | 0.351 | 3.6 | 2.75 | -0.45 | 0.0544 | 0.482 | 0.801 | 0.693 | 0.45 | 0.336 | 2.64 |
| CGTCCAAGGTCAAAGGACAGTGAAGAGATGACGG | 6.9 | 5.32 | 0.749 | 3.74 | 1.13 | 5.6 | 5.59 | 5.73 | 2.46 | 4.8 | 2.81 | 3.71 | 1.49 | 0.353 | 2.89 | 3.74 | 0.957 | 4.39 | 0.706 | 5.21 |
| CAAACTAGGTCAAGATGTCAAAGTCCGCTTCCCG | 3.9 | 3.18 | 0.475 | 2.4 | 0.306 | 4.98 | 8.33 | 7.27 | 4.86 | 7.04 | 8.4 | 8.48 | 2.81 | 1.01 | 2.29 | 1.86 | -0.0603 | 3.02 | 0.666 | 4.12 |
| TCTCGGAGGACACGATGGTCAGAGCTTTCCAGAG | 0.101 | -0.284 | -0.822 | -0.381 | -1.39 | -0.0198 | -0.18 | 0.7 | 1.73 | 1.07 | 1.01 | -0.167 | -0.797 | -0.992 | -1.04 | -0.421 | -0.66 | -0.201 | -0.829 | 1.51 |
| TCGATTAGTTGAAGGGCAACCGACGAGTCCGTTT | 0.259 | 0.194 | -0.152 | 0.106 | -0.503 | 0.295 | -0.114 | 1.19 | 2.74 | 1.85 | 1.72 | 0.195 | 0.000817 | 0.136 | -0.0561 | 0.157 | 0.0884 | 0.128 | 0.353 | 1.2 |
| ATGTCTAGGTAAAGTTCAGTGAAAGATCGATAGA | 1.21 | 1.74 | 1.26 | 1.15 | 0.816 | 2.56 | 3.51 | 4.55 | 2.43 | 4.25 | 1.29 | 2.46 | 1.14 | 1.13 | 1.69 | 2.12 | 1.98 | 1.13 | 1.09 | 2.84 |
| GATACAGGGTCAGCTAGAGGCCCGAGTATGGAAA | 4.27 | 2.31 | -0.511 | 1.8 | -0.813 | 4.42 | 3.6 | 3.1 | 0.492 | 1.92 | 0.969 | 2.18 | -0.156 | -0.833 | 1.37 | 1.72 | -0.766 | 2.93 | -0.152 | 3.83 |
| AGTCAAAGTTCATCTAGGTAACGTAGGATATGCT | 6.48 | 6.18 | 5.41 | 3.66 | 1.7 | 4.7 | 6.41 | 6.28 | 3.31 | 5.55 | 1.16 | 3.96 | 1.76 | 1.26 | 2.37 | 5.12 | 7.16 | 3.89 | 1.67 | 4.85 |
| ACTAGTTGGTGAGCTGAGGTCACACACAATTCGG | 2.78 | 2.49 | 1.5 | 2.85 | 0.277 | 3.35 | 1.49 | 2.09 | 0.341 | 1.3 | 0.913 | 1.97 | 0.121 | 0.0784 | 2.24 | 4.76 | 1.9 | 4.65 | 0.439 | 2.98 |
| GCGACTTGGGCATCAGCAGGTTACCATAACTTAA | -0.439 | -0.445 | -0.567 | -0.214 | -0.905 | -0.0723 | 0.0729 | -0.529 | -0.585 | -0.893 | -0.319 | -0.238 | -1.02 | -0.802 | -0.13 | -0.0644 | -0.495 | 0.232 | -0.904 | 0.00104 |

Reference: the supplement of paper PMC6555819
